Rows were chosen to be rich in hits. Some 9.1% of all compounds tested hit in one or more screens of this group.
D1 mod – D1 CRE-luciferase signal change, two-sided – cell-based, HEK293 D1, dopamine EC30, D1 allosteric modulator project, primary screen; 5.9% of 58,000 active; dopamine EC30 potentiation; actives deviate in either direction; B-score at 10 µM; AID 641, 2007;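 active means luminescence count or its row- and column-corrected plate score outside the 99.7% band of the plate's sample wells, on either side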
M1 antagonist – antagonists of rat M1 muscarinic receptor; Muscarinic acetylcholine receptor M1 (Rattus norvegicus), P08482; CHO-M1 cells, Fluo-4 calcium, ACh EC80 antagonist mode; stronger effect = lower value; B-score at 10 µM; 3.4% of 64,000 active; AID 628, 2007;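 active means calcium fluorescence response, raw or row-and-column corrected B-score, differing from the plate sample mean either way at a set confidence level, mostly lower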
Target sequence (P08482 whole entry, looked up): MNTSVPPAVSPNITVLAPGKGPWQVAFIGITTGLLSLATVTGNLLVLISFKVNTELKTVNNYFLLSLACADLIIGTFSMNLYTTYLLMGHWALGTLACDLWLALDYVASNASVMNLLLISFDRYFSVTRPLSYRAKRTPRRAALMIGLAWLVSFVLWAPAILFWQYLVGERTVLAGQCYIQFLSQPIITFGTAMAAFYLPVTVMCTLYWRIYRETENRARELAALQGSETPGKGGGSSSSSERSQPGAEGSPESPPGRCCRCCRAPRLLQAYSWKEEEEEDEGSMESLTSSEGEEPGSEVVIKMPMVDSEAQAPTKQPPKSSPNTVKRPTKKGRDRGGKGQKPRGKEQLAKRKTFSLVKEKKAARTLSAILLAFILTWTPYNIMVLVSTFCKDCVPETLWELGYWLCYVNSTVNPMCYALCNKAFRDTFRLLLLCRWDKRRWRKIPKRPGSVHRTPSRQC
M1 agonist – M1 muscarinic receptor agonists, primary screen, CHO-M1 cells, Fluo-4 calcium, agonist mode. Fluo-4 calcium fluorescence; stronger effect = higher value. 3% of 64,000 active. B-score at 10 µM. Muscarinic acetylcholine receptor M1;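 active means fluorescence rise, raw or as B-score row- and column-corrected plate score, outside the 99.7% band of its plate's samples, either direction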
Htt clearance – clearance of mutant huntingtin inclusions, primary screen, imaging, HeLa Exon1htt(103Q)mCFP, confocal imaging | aggregate imaging; zero = plate's median compound well | inhibition, % at 1.5 µM | 0.42% of 47,000 active | AID 853, 2007;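 active means inhibition of aggregate fluorescence above about 70%, also judged a hit by eye on the cell image, limit read from the data, passing the limit was not always enough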;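 further: cells exposed to compound for three days before fixation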
M1 antag confirm – rat M1 muscarinic receptor antagonists, confirmation, CHO cells, Fluo-4 calcium, duplicate; shares compounds with M1 antagonist; 43% of 1,700 active; calcium response (max-min fluorescence) at 10 µM; ACh EC80 antagonism; stronger effect = lower value;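 active means calcium response below the same-plate mean of wells given acetylcholine alone at its 80%-effect dose, minus 3 SD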;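 further: raw fluorescence intensity difference in arbitrary instrument units and not normalized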
mGluR4 antag – human mGluR4 response to M1 antagonist hits, M1 allosteric modulator project, cell-based, antagonist mode, secondary assay 1 | shares compounds with M1 antagonist | CHO-mGluR4 calcium flux, Fluo-4 fluorescence, glutamate EC80; stronger effect = lower value | 0.9% of 1,700 active | fluorescence response (max-min) at 10 µM | AID 678, 2007;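 active means fluorescence response below the plate's average for near-maximal glutamate wells, less 3 SD of those wells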;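 further: raw unnormalized fluorescence span taken in the window right after glutamate addition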
* hit, by the source's call.

How did COC(=O)Nc1snnc1C do in these assays?
Htt clearance: 55.4

How did CCN1CCN(c2ncc(C(=O)Nc3cc(Cl)ccc3OC)c3ccccc23)CC1 do in these assays?
D1 mod: -0.921; M1 antagonist: -21.4*; M1 agonist: -0.075; M1 antag confirm: 20.8*; mGluR4 antag: 247

How did C=CCN1C(c2ccccc2)=CS/C1=C(\C#N)c1nnc2n1CCCCC2 do in these assays?
D1 mod: -0.557; M1 antagonist: 0.127; M1 agonist: 0.263

Results for CCn1c(SCC(=O)OC(C)C)nnc1-c1cccc(Cl)c1 ?
D1 mod: -0.0596; M1 agonist: -0.319

Results for Cc1c(C(=O)N(C)Cc2ccccc2)oc2ccc(S(=O)(=O)N3CCCC3)cc12 ?
M1 antagonist: -2.33*; M1 agonist: 2.54; Htt clearance: -9.6; M1 antag confirm: 590; mGluR4 antag: 249

How did CCn1c(N)nc2ccccc21 do in these assays?
D1 mod: -0.327; M1 antagonist: -2.53*; M1 agonist: -1.09; M1 antag confirm: 706; mGluR4 antag: 160

How did CC(=O)CC(=O)NC(=NC1CCCCC1)Nc1nc(C)cc(C)n1 do in these assays?
D1 mod: -0.331; M1 antagonist: -2.91*; M1 agonist: -0.561; Htt clearance: -49.7; M1 antag confirm: 643; mGluR4 antag: 201

Results for Cc1ccc(C)n1-n1c(C)nc2sc(-c3ccccc3)cc2c1=O ?
D1 mod: -0.782; M1 antagonist: -1.72; M1 agonist: -0.542; Htt clearance: -39.5

How did CCOC(=O)c1c(-c2cccs2)csc1NC(C)=O do in these assays?
Htt clearance: -52.2

How did O=C(Nc1cccc(O)c1)c1cc(S(=O)(=O)N2CCCC2)ccc1Cl do in these assays?
D1 mod: -0.582; M1 antagonist: -0.0202; M1 agonist: 0.727

Results for O=C(c1noc2c1CCCCC2)N1CCN(C(c2ccccc2)c2ccccc2)CC1 ?
D1 mod: -0.0228; M1 antagonist: -0.307; M1 agonist: -0.0991

What do the screens show for `CCOC(=O)C(C(=O)Nc1ccc(C)cc1)C1CCCCC1` (configuration not stated)?
Htt clearance: 12.4

How did CC[N+](C)(CC)CCOC(=O)C(O)(c1ccccc1)C1CCCCC1 (configuration not stated) do in these assays?
D1 mod: 0.867; M1 antagonist: -16.1*; M1 agonist: -0.391; M1 antag confirm: 10*; mGluR4 antag: 213

How did COc1ccc(N2CC(C(=O)O)CC2=O)cc1 (configuration not stated) do in these assays?
Htt clearance: 0.8

Results for CNS(=O)(=O)c1cccc(C(=O)OCC(=O)c2cc(C)n(-c3ccc4c(c3)OCO4)c2C)c1 ?
D1 mod: -0.0384; M1 antagonist: -2.28*; M1 agonist: -0.897; M1 antag confirm: 483; mGluR4 antag: 164*

What do the screens show for `Cc1ccc(NN2C(=O)C=C(c3ccc(Cl)cc3)C2=O)cc1`?
Htt clearance: -16.2

Results for Cc1cc(/C=C(/C#N)c2cccc(F)c2)c(C)n1-c1cccnc1 ?
D1 mod: 0.535; M1 antagonist: -5.03*; M1 agonist: -0.296; M1 antag confirm: 555; mGluR4 antag: 186

What do the screens show for `CCc1ccc(NC(=O)C(=O)NCCN2CCN(C(=O)c3ccco3)CC2)cc1`?
Htt clearance: -55.9

How did CN1CCN(c2ccc(Cl)cc2NS(=O)(=O)c2ccccc2Cl)CC1 do in these assays?
D1 mod: -1.33; M1 antagonist: -3.65*; M1 agonist: -1.15; Htt clearance: -22.8; M1 antag confirm: 345*; mGluR4 antag: 261

Results for COc1c(C)cc(Br)cc1C(=O)Nc1ccc(N2CCN(S(C)(=O)=O)CC2)cc1 ?
M1 antagonist: -1.86*; M1 agonist: 0.336; Htt clearance: -12.4; M1 antag confirm: 533; mGluR4 antag: 210

Results for O=S1(=O)CCN2C(c3ccco3)=CSC2=N1 ?
D1 mod: 0.145; M1 antagonist: -0.265; M1 agonist: -0.452; Htt clearance: -2.7

Results for COc1ccc(OC)c(S(=O)(=O)N2CCN(C34CC5CC(CC(C5)C3)C4)CC2)c1 ?
D1 mod: 0.0218; M1 antagonist: -4.64*; M1 agonist: -0.393; Htt clearance: -27.1; M1 antag confirm: 477*; mGluR4 antag: 230

Results for CC(C)c1ccc(O)c(N)c1 ?
M1 antagonist: -2.63*; M1 agonist: 0.526; M1 antag confirm: 697; mGluR4 antag: 208

What do the screens show for `Nc1nc(NC(=O)c2ccco2)nn1-c1ccccc1`?
D1 mod: 0.0149; M1 antagonist: 0.0853; M1 agonist: 0.181

What do the screens show for `O=C(Nc1cccc(-c2cn3ccsc3n2)c1)c1ccccc1`?
D1 mod: -1.18; M1 antagonist: -0.732; M1 agonist: 0.471

Results for Cc1cc2nc(SCCN3CCCC3)[nH]c2cc1C ?
M1 antagonist: -1.91*; M1 agonist: 0.56; M1 antag confirm: 440; mGluR4 antag: 185

How did COc1cc(-c2nnc3sc(-c4cccs4)nn23)cc(OC)c1OC do in these assays?
D1 mod: 1.03; M1 antagonist: -0.539; M1 agonist: 2.03

What do the screens show for `CN(C(=O)c1cc2sccc2n1C)C1CCCCC1`?
D1 mod: -1.67; M1 antagonist: -3.23*; M1 agonist: 0.754; Htt clearance: 6.0; M1 antag confirm: 628; mGluR4 antag: 236

Results for c1ccc(-c2nnc(N3CCN(c4ccccn4)CC3)c3ccccc23)cc1 ?
D1 mod: -2.55; M1 antagonist: -4.83*; M1 agonist: 1.41; M1 antag confirm: 358*; mGluR4 antag: 171*

What do the screens show for `CCOc1ccc(C)cc1S(=O)(=O)n1ccc(C)n1`?
M1 antagonist: 0.285; M1 agonist: 1.4; Htt clearance: -1.8

Results for Cc1ccc(C(=O)Nc2ccc(O)c(C(=O)O)c2)o1 ?
D1 mod: 0.394; M1 antagonist: 1.16; M1 agonist: -0.14; Htt clearance: -27.3

What do the screens show for `CCCCn1c(SCC(=O)N2CCN(c3ccccc3)CC2)nc2ccsc2c1=O`?
D1 mod: -0.787; M1 antagonist: -0.276; M1 agonist: 1.03

How did Clc1ccc2c(N3CCCC3)ccnc2c1 do in these assays?
D1 mod: -1.77; M1 antagonist: -3.02*; M1 agonist: -0.116; M1 antag confirm: 555; mGluR4 antag: 253
